# In ChEMBL document CHEMBL4808148, “HDAC6 screening dataset using tau-based substrate in an enzymatic assay yields selective inhibitors and activators” (2021):
# Among all 5,600 compounds or so, about 390 (7%) showed an effect of 50% or more. The sample as a whole holds a higher share of strong results than the screen did.
# Target: T1, Protein deacetylase HDAC6 (Homo sapiens) (UniProt Q9UBN7)
# T1 sequence (whole entry): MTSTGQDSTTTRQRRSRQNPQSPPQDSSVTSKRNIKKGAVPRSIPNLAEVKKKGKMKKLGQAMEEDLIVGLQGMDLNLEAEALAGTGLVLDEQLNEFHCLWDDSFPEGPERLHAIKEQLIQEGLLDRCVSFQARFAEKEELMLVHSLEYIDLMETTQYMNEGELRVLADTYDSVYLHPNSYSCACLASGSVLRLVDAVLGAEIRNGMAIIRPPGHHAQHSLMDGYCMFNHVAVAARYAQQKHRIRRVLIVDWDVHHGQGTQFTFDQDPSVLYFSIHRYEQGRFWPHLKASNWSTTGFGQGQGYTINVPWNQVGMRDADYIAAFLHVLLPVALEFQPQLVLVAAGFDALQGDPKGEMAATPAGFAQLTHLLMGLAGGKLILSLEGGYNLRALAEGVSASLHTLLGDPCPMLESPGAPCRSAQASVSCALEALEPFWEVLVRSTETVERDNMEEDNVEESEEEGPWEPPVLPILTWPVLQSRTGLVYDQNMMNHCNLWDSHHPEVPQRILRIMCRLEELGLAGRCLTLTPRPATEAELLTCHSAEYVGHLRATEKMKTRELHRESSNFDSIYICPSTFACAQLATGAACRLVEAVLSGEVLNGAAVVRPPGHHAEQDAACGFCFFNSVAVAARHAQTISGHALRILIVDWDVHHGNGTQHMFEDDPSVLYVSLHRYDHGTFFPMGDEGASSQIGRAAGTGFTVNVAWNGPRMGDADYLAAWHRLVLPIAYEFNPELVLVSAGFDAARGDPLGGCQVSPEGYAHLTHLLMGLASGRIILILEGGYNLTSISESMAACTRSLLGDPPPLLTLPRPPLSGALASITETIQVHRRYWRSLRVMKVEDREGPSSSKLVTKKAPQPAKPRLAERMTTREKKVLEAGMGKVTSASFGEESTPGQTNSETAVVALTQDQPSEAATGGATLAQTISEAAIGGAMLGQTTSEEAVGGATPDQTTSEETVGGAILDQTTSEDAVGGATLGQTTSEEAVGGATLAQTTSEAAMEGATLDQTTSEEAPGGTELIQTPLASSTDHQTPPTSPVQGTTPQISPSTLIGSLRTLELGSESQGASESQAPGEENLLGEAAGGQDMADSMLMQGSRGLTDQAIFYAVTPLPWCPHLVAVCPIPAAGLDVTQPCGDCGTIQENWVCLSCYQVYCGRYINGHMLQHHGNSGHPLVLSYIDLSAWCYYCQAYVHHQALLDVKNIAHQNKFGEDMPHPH
# Conditions: at 10 µM
row,Compound,inhibition [%]
1,Cc1nc(-c2ccc(OCC(C)C)c(C#N)c2)sc1C(=O)O,94.2
2,C[C@H]1NCc2cc(-c3ccc4c(=O)c(C(=O)O)cn(C5CC5)c4c3OC(F)F)ccc21,14.9
3,Cc1ccc2nc(NCCN)c3ncc(C)n3c2c1,4.14
4,CCCCc1ccc2[nH]c(NC(=O)OC)nc2c1,48
5,Nc1nccc(/C=C/c2ccccc2)n1,99.6
6,Cn1c(NC[C@@H](N)Cc2ccccc2)nc(-c2ccncc2)c(-c2ccc3ccccc3c2)c1=O,0.59
7,O=C(N[C@@H](Cc1c[nH]c2ccccc12)C(=O)O)c1ccc(Cl)cc1,21.4
8,Cc1cc(NC(=O)Nc2ccc(N(C)C)cc2)c2cc(F)cc(F)c2n1,9.39
9,c1ccc(Oc2cccnc2)cc1,10.2
10,CN(C)CCOC1=Cc2ccccc2Sc2ccc(Cl)cc21,96.6
11,CCC[C@@H](NC(=O)N1C(=O)C(CC)(CC)[C@@H]1Oc1ccc(C(=O)N2CCN(C)CC2)cc1)c1ccc2c(c1)OCO2,9.19
12,O=S(=O)(N[C@H](CO)C(C(F)(F)F)C(F)(F)F)c1ccc(Cl)s1,9.08
13,CNC(=O)c1ccccc1Sc1ccc2c(/C=C/c3ccccn3)n[nH]c2c1,105
14,CC(=O)OC[C@H]1O[C@@H](n2ccc(=O)[nH]c2=O)[C@H](OC(C)=O)[C@@H]1OC(C)=O,41.6
15,CC(C)[C@@H](C)/C=C/[C@@H](C)[C@H]1CC[C@H]2/C(=C/C=C3\C[C@@H](O)CC[C@@H]3C)CCC[C@]12C,11.8
16,Oc1ccc2ccccc2c1Cc1c(O)ccc2ccccc12,25.7
17,Oc1cccc(Nc2ncc(F)c(Nc3cccc(O)c3)n2)c1,-0.51
18,CCOC(=O)Nc1ccc2c(c1)N(C(=O)CCN1CCOCC1)c1ccccc1S2,-0.7
19,O=C(O)CCc1nc2ccccc2[nH]1,10.6
20,CCc1cncnc1N1CCN(Cc2nc3cc(C(F)(F)F)ccc3[nH]2)CC1,2.81
21,Cc1ccccc1/N=N/c1ccc(NC(=O)c2ccnn2C)c(C)c1,36.7
22,c1ccc(N2CCN(Cc3nc4ccccc4[nH]3)CC2)nc1,20.5
23,C[C@H]1[C@H](C)CC[C@]2(C(=O)O)CC[C@]3(C)C(=CC[C@@H]4[C@@]5(C)C[C@@H](O)[C@H](O)[C@@](C)(CO)[C@@H]5CC[C@]43C)[C@H]12,-0.26
24,CS(=O)(=O)c1ccc(-c2cc(Br)sc2-c2ccc(F)cc2)cc1,-5.78

row,Compound,inhibition [%]
1,Oc1ccc(OCc2ccccc2)cc1,98.1
2,CCOC(=O)[C@H](CCc1ccccc1)N[C@@H](C)C(=O)N1[C@H](C(=O)O)C[C@H]2CCCC[C@@H]21,3.93
3,Cc1ccsc1C(=CCCN1CCC[C@@H](C(=O)O)C1)c1sccc1C,20.9
4,CC(C)(C)c1cc(C(=O)/C=C/c2ccc(C(=O)O)cc2)cc(C(C)(C)C)c1,35.2
5,Cc1cc(-c2ccc(CC(=O)Nc3ccc(-c4cccnc4)cc3)cc2)ccn1,37.6
6,Nc1ncc(Cc2ccc(Br)cc2)s1,12.3
7,O=c1c(-c2ccc(O)cc2)coc2cc(O)ccc12,101
8,CNC(=O)c1c(C)oc2cc(Oc3ncnc4cc(OC)c(OC)cc34)ccc12,-6.42
9,Nc1nc(-c2nn(Cc3ccccc3F)c3ncccc23)ncc1C1CC1,34.9
10,Cc1ccc(Nc2ncc3c(n2)N(C)C(=O)N(c2cc(NC(=O)c4cccc(C(F)(F)F)c4)ccc2C)C3)cn1,2.43
11,N#CC1(c2ccc(NC(=O)c3cccnc3NCc3ccncc3)cc2)CCCC1,51.4
12,Cc1cnc(Nc2ccc(OCCN3CCCC3)cc2)nc1Nc1cccc(S(=O)(=O)NC(C)(C)C)c1,25
13,Cn1c(=O)n(-c2ccc(C(C)(C)C#N)cc2)c2c3cc(-c4cnc5ccccc5c4)ccc3ncc21,-9.93
14,CNC(=N)NC(=O)Nc1c(C)cccc1C,27.8
15,Cc1ccc(-c2cn3c4c(sc3n2)CCCC4)cc1,98
16,COc1ccc(S(=O)(=O)Nc2cccnc2Nc2ccc(O)cc2)cc1,34.3
17,O=c1c2c(c1=O)N(CCP(=O)(O)O)CCCN2,12.1
18,CC(=O)NC[C@H]1CN(c2ccc(N3CCSCC3)c(F)c2)C(=O)O1,9.47
19,Nc1nc(N)nc(-c2cc(Cl)ccc2Cl)n1,17.2
20,O=c1sn(-c2cccc3ccccc23)c(=O)n1Cc1ccccc1,83.4
21,O=[N+]([O-])c1cccc2c(Br)n[nH]c12,-0.83
22,N[C@@H]1CCN(O)C1=O,19.6
23,COc1ccc(-c2cc(=O)c3c(O)cc(O)cc3o2)cc1O,92.8
